In PubChem BioAssay (EPA / NIEHS) one finds AC50 and outcome data, which are given here for 31 compounds.

Assay [1] addresses Bile acid receptor (Homo sapiens) (UniProt Q96RI1). Put plainly: ATG_IR1_CIS: Attagene CIS-FACTORIAL HepG2 Assay for human Nuclear Receptor Subfamily 1 Group H Member 4 (NR1H4), IR1 submotif (AID 2282946). The note with it: IR1 reporter transcription, actives raise or lower the signal. In a few lines:
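HepG2 cells transiently transfected with multiplexed cis-element reporter units read endogenous transcription factor activity. After 24 h compound exposure, reporter mRNA was quantified by RT-PCR, fluorescent labelling, HpaI digestion and capillary electrophoresis; bidirectional fitting versus DMSO baseline.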

Assay [2] in a line: ATG_M_61_CIS: Attagene CIS-FACTORIAL HepG2 Assay for M61 Transcription Factor (Internal Marker) (AID 2282937). The note with it: HepG2 Attagene CIS-FACTORIAL M61 internal marker reporter; actives raise or lower the signal. In a few lines:
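Background-control endpoint: HepG2 cells with cis-regulated reporter constructs, 24 h exposure, reporter mRNA detected via fluorescent primer extension and capillary electrophoresis; values from bidirectional fitting with DMSO baseline.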

Assay [3] is described as follows: ATG_EGR_CIS: Attagene CIS-FACTORIAL HepG2 Assay for human Early Growth Response 1 (EGR1) (AID 2282938). The conditions noted are these: HepG2 Attagene CIS-FACTORIAL EGR reporter mRNA; actives raise or lower the signal. In outline:
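Endpoint derived by bidirectional fitting versus DMSO vehicle. Method: cis-promoter reporter units transfected into HepG2, 24 h dosing, RNA isolation, RT-PCR with 6-FAM primer extension and HpaI digestion, then capillary electrophoresis fluorescence detection.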

Assay [4] in a line: ATG_M_19_CIS: Attagene CIS-FACTORIAL HepG2 Assay for M19 Transcription Factor (Internal Marker) (AID 2282939). The note with it: HepG2 Attagene CIS-FACTORIAL M19 internal marker reporter; actives raise or lower the signal. In outline:
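Background-control endpoint from a multiplexed HepG2 reporter panel. Cells carrying cis-regulated reporter constructs are treated 24 h, then reporter transcripts are amplified, fluorescently labelled and sized by capillary electrophoresis. DMSO defines baseline.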

Assay [5] is described as follows: ATG_Ets_CIS: Attagene CIS-FACTORIAL HepG2 Assay for human Erythroblast Transformation Specific (ETS) (AID 2282941). The note with it: HepG2 ETS cis-reporter transcription, actives raise or lower the signal. In a few lines:
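RT-PCR/capillary electrophoresis fluorescence read-out of reporter mRNA; HepG2 transient multi-reporter transfection; 24 h compound exposure; gain or loss of signal fitted bidirectionally relative to DMSO.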

Assay [6] concerns the target Hepatocyte nuclear factor 3-beta (Homo sapiens) (UniProt Q9Y261). Nature of the assay: ATG_FoxA2_CIS: Attagene CIS-FACTORIAL HepG2 Assay for human Forkhead box A2 (FOXA2) (AID 2282942). The note with it: HepG2 cis-reporter transcription factor activity, 24 h; actives raise or lower the signal. In outline:
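Measured: reporter mRNA induction or loss in HepG2 transiently carrying multiple cis-regulated reporter units, 24 h after dosing. Quantified by RT-PCR plus capillary electrophoresis, normalised to DMSO.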

Assay [7] is described as follows: ATG_FoxO_CIS: Attagene CIS-FACTORIAL HepG2 Assay for human Forkhead box O (FoxO) (AID 2282943). The note with it: HepG2 Attagene cis-reporter, FoxO element, mRNA; actives raise or lower the signal. In outline: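 Human hepatoma HepG2 cells carry transiently introduced reporter transcription units controlled by cis promoter elements. Chemical treatment lasted 24 h, and mRNA signal was compared with DMSO.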

The nature of assay [8]: ATG_GATA_CIS: Attagene CIS-FACTORIAL HepG2 Assay for human GATA Binding Protein (AID 2282944). The note with it: HepG2 GATA cis-element reporter, Attagene multiplex mRNA; actives raise or lower the signal. In a few lines: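 Endogenous transcription factor activity was captured through cis-promoter-driven reporters in transfected HepG2 cells. After 24 h exposure, reporter transcripts were quantified by RT-PCR with fluorescent capillary electrophoresis, and responses fitted both directions against DMSO.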

Assay [9] is described as follows: ATG_GLI_CIS: Attagene CIS-FACTORIAL HepG2 Assay for human Zinc Finger Protein GLI1 (AID 2282945). The note with it: HepG2, Attagene cis-factorial reporter mRNA, GLI element; actives raise or lower the signal. In a few lines:
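Bidirectional curve fits relative to DMSO, using reporter mRNA levels from RT-PCR plus capillary electrophoresis. Cells were HepG2 transiently carrying cis-regulated reporter constructs, harvested 24 h after dosing.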

The structures appear in SMILES notation. “And” between values parts separate entries of the source, which are not always exact repeats. Identical values can stand only once. A structure can be active in one record and inactive in another. The source made the active and inactive calls. Rule for the calls: active = hit-call score of the fitted dose curve at least 0.9, where 1 is the maximum; inactive = score below 0.9.

Chain of Bile acid receptor (Homo sapiens) (Q96RI1 whole entry, looked up): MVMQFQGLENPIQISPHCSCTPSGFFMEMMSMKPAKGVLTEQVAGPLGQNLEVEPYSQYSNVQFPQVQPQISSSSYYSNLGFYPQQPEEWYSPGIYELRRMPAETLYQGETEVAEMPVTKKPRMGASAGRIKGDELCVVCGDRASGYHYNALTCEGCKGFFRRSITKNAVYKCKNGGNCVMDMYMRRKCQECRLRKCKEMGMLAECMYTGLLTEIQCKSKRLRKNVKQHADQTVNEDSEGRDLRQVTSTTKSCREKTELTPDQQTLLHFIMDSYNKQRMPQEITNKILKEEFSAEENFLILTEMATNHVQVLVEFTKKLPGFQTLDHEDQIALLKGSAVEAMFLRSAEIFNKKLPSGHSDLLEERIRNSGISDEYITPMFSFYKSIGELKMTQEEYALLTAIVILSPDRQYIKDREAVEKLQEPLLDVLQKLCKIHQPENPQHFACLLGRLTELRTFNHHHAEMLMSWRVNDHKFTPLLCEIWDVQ
Chain of Hepatocyte nuclear factor 3-beta (Homo sapiens) (Q9Y261 whole entry, looked up): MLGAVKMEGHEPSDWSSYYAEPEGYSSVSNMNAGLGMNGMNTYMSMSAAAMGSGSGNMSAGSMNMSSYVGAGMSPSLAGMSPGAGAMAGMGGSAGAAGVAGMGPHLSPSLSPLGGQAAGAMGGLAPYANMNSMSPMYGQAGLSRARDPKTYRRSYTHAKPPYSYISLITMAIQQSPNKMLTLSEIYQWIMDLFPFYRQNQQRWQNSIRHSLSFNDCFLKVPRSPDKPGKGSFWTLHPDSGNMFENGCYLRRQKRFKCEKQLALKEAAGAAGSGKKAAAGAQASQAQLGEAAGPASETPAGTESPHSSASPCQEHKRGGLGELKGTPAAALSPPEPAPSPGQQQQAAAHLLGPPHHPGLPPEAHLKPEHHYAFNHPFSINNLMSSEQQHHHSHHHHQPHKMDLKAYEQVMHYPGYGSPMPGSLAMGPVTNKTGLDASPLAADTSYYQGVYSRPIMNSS

Turning to `CCN(CC)CCOc1ccc(C(=C(Cl)c2ccccc2)c2ccccc2)cc1`, in assay [1], the AC50 (in general, the midpoint of the concentration-response curve, whichever way the signal moves) is 5.65 µM (active) and 4.78 µM (active); the outcome was inactive.
Regarding `CCc1nc(N)nc(N)c1-c1ccc(Cl)cc1`, the compound was classed as inactive in assay [2], in assay [4], in assay [5], in assay [6], in [7] and in assay [8]. Moreover, the outcome in assay [9] and in assay [1] was inactive. For the same compound, in [3], the AC50 was 32.8 µM (active).
As for `C=CCc1ccc(OC)c(OC)c1`, the compound was classed as inactive in [2], in [3], in assay [4], in assay [5], in assay [6] and in [7]. Besides, the call in [8], in assay [9] and in [1] was inactive.
Regarding `CCCCCCC(CCCCCCCCCCC(=O)OCC(COC(C)=O)OC(C)=O)OC(C)=O` (configuration not stated), the compound was called inactive in assay [2], in assay [3], in assay [4], in assay [5], in assay [6] and in assay [7]. In addition, the call in assay [8], in [9] and in assay [1] was inactive.
For `O=NO`, the outcome in assay [2], in assay [3], in assay [4], in assay [5], in [6] and in assay [7] was inactive. In addition, the call in [8] and in assay [9] was inactive.
With `c1ccc2occc2c1`, the compound was called inactive in assay [2], in assay [3], in [4], in assay [5], in assay [6] and in assay [7]. The call in [8], in [9] and in [1] was inactive.
With `CCCCCCC(C=O)=Cc1ccccc1`, the compound was classed as inactive in [2], in assay [3], in assay [4], in [5], in assay [6] and in assay [7]. The compound was called inactive in assay [8], in assay [9] and in assay [1].
Take `CC(C)(C)c1ccccc1`: the compound was called inactive in assay [2], in [3], in assay [4], in assay [5], in [6] and in assay [7]. The compound was called inactive in [8] and in assay [9].
Take `O=C(O)CN(CC(=O)O)CC(=O)O`: the compound was called inactive in [2], in assay [3], in assay [4], in assay [5], in [6] and in assay [7]. Moreover, the compound was classed as inactive in assay [8], in assay [9] and in assay [1].
As for `CN(C)C(=O)NC1(c2ccccc2)CCN(CC[C@@]2(c3ccc(F)c(F)c3)CN(C(=O)c3ccccc3)CCO2)CC1`, the compound was called inactive in assay [2], in assay [3], in assay [4], in [5], in assay [6] and in assay [7]. Besides, the call in [8], in assay [9] and in assay [1] was inactive.
As for `NC=O`, the result in [2], in [3], in [4], in assay [5], in assay [6] and in assay [7] was inactive. Also, the result in assay [8], in assay [9] and in [1] was inactive.
`Cn1cnc2c1c(=O)[nH]c(=O)n2C`: the compound was called inactive in [2], in [3], in [4], in [5], in assay [6] and in [7]. Besides, the result in assay [8], in assay [9] and in [1] was inactive.
For `Oc1ccccc1O`, the compound was called inactive in assay [2], in assay [3], in assay [4], in [5], in assay [6] and in assay [7]. The compound was classed as inactive in [8] and in [9].
Regarding `CC(=O)[C@@]1(O)CC[C@H]2[C@@H]3CCC4=CC(=O)CC[C@]4(C)[C@H]3CC[C@@]21C`, the call in assay [2], in [3], in assay [4], in assay [5], in [6] and in [7] was inactive. For the same compound, the compound was classed as inactive in [8] and in assay [9].
As for `CC(C)COC(=O)CCCCC(=O)OCC(C)C`, the result in [2], in assay [3], in [4], in [5], in assay [6] and in [7] was inactive. Further, the compound was classed as inactive in assay [8], in assay [9] and in [1].
`O=C(O)c1[nH]n(-c2ccc(S(=O)(=O)O)cc2)c(=O)c1N=Nc1ccc(S(=O)(=O)O)cc1`: the outcome in assay [2], in assay [3], in assay [4], in [5], in [6] and in assay [7] was inactive. Besides, the compound was called inactive in assay [8], in assay [9] and in assay [1].
Turning to `CSc1ccc(Oc2ccc(S(N)(=O)=O)cc2CN(C)C)cc1C`, the outcome in assay [2], in assay [3], in assay [4], in assay [5], in assay [6] and in [7] was inactive. The result in [8], in assay [9] and in assay [1] was inactive.
As to `COC(=O)CCCC(=O)OC`, the result in assay [2], in assay [3], in assay [4], in [5], in assay [6] and in assay [7] was inactive. For the same compound, the compound was called inactive in assay [8], in assay [9] and in [1].
Take `CN(C)CCCN(C)CCCN(C)C`: the compound was called inactive in assay [2], in assay [3], in assay [4], in [5], in [6] and in assay [7]. The compound was called inactive in [8], in assay [9] and in assay [1].
Regarding `Cc1cn([C@H]2C=C[C@@H](CO)O2)c(=O)[nH]c1=O`, the compound was called inactive in [2], in assay [3], in assay [4], in assay [5], in assay [6] and in assay [7]. The outcome in [8], in assay [9] and in [1] was inactive.
For the compound `CC(C)OC(=O)C(C)(C)Oc1ccc(C(=O)c2ccc(Cl)cc2)cc1`, the result in assay [2], in assay [4], in assay [5], in assay [6], in assay [7] and in [8] was inactive. Further, the call in [9] and in assay [1] was inactive. Further, the AC50 in assay [3] is 38.4 µM (active).
Consider `C=CCCCCCCCCCCCC`, for which the outcome in assay [2], in [3], in assay [4], in [5], in assay [6] and in [7] was inactive. For the same compound, the compound was classed as inactive in [8], in assay [9] and in assay [1].
Consider `CCCC(=O)O`, for which the compound was called inactive in [2], in [3], in [4], in assay [5], in [6] and in assay [7]. In addition, the compound was called inactive in assay [8] and in [9].
`COC(=O)CCC(=O)OC`: the call in [2], in assay [3], in [4], in assay [5], in assay [6] and in assay [7] was inactive. The result in assay [8], in assay [9] and in [1] was inactive.
As for `CCCCC(CC)CO` (configuration not stated), the call in assay [2], in [3], in assay [4], in assay [5], in assay [6] and in assay [7] was inactive. For the same compound, the outcome in assay [8], in assay [9] and in [1] was inactive.
For `CCCCC(CC)COC(=O)CCCCCCCC(=O)OCC(CC)CCCC` (configuration not stated), the result in assay [2], in assay [3], in [4], in assay [5], in assay [6] and in assay [7] was inactive. Moreover, the compound was classed as inactive in [8], in assay [9] and in assay [1].
Regarding `O=C(N[C@@H](c1ccccc1)[C@@H]1CCCCN1)c1cccc(C(F)(F)F)c1Cl`, the result in [2], in assay [4], in [6], in assay [7], in [8] and in [1] was inactive. In addition, the AC50 is 25.7 µM (active) in assay [3], 33 µM (active) in assay [5] and 55.9 µM (active) in assay [9].
For the compound `Cc1c(C)c2c(c(C)c1O)CCC(C)(COc1ccc(CC3SC(=O)NC3=O)cc1)O2` (configuration not stated), the compound was classed as inactive in assay [2], in [3], in [4], in assay [5], in assay [6] and in [7]. The compound was called inactive in assay [8], in assay [9] and in assay [1].
In the case of `CCCCc1nc2cccnc2n1Cc1ccc(-c2ccccc2-c2nnn[nH]2)cc1`, the compound was called inactive in assay [2], in [3], in [4], in assay [5], in assay [6] and in assay [7]. The call in [8], in assay [9] and in [1] was inactive.
Turning to `CN(C)C(=O)NC1(c2ccccc2)CCN(CCC[C@]2(c3ccc(Cl)c(Cl)c3)CCCN(C(=O)c3ccccc3)C2)CC1`, the outcome in assay [2], in [4], in assay [5], in assay [6], in assay [7] and in assay [8] was inactive. Besides, the outcome in assay [9] was inactive. The AC50 in assay [3] is 2.75 µM (active); in [1], 4.21 µM (active).
In the case of `Cc1ccc(C(C)(C)C)c(O)c1`, the compound was called inactive in assay [2], in assay [4], in assay [6], in assay [7], in assay [8] and in [9]. Also, in [1], the compound was classed as inactive. For the same compound, the AC50 in assay [3] was 158 µM (active); in [5] it was 63.7 µM (active).
